Source: PubChem BioAssay
Not all results are given here.
aSyn UTR act: Activators via SNCA 5'UTR binding, MLPCN; alpha-synuclein 5'UTR reporter, activators screen; activity score, % (tested at 7.5 µM), hits read low; hit rate 7.1% among 300,000; AID 1814; in the data active = activity score below about -60%
Large screens that a line does not name were inactive.

Nc1nonc1C(=O)N/N=C/c1ccc(-c2cccc(C(=O)O)c2)o1	aSyn UTR act -63.0
Clc1cccc(/C(Cc2nc3ccccc3[nH]2)=N\Nc2ccccc2)c1	aSyn UTR act -64
COc1cccc(CNc2cccc3cccnc23)c1O	aSyn UTR act -88
Cc1ccc(Nc2nc(-c3ccc(O)c(O)c3)cs2)nc1	aSyn UTR act -216
CCOC(=O)c1cnn(-c2cc(C)c3ccccc3n2)c1N	aSyn UTR act -65
S=C(NCc1ccco1)Nc1ccc(Cl)cc1Cl	aSyn UTR act -107.8
O=C(NN=C1CCCCCC1)c1ccc(Br)o1	aSyn UTR act -82
C=CCNc1nc(N)c([N+](=O)[O-])c(N2CCCCCC2)n1	none
N/C(=N\OC(=O)COc1ccc(Cl)cc1Cl)c1cccnc1	aSyn UTR act -146
O=C(Nc1nc2ccccc2s1)c1ccc(F)cc1	aSyn UTR act -89.4
CC(=O)Nc1nc(COc2ccccc2)cs1	aSyn UTR act -137
Cn1cccc1-c1nc2ccccc2[nH]1	aSyn UTR act -114
CCc1ccccc1NC(=O)c1ccc(-n2c(C)ccc2C)cc1	aSyn UTR act -97.6
O=C(NCc1cccs1)c1cc2c(s1)-c1ccccc1OC2	aSyn UTR act -89.8
O=C(CSc1cccc[n+]1[O-])c1cc2ccccc2o1	aSyn UTR act -101.1
C=CCc1cccc(/C=C/c2cc(=O)c3ccccc3[nH]2)c1O	aSyn UTR act -71
C=CCSc1nnc(-c2cc3c(s2)-c2ccccc2CC3)o1	aSyn UTR act -104
O=C(NOCc1ccccc1)c1ccccc1	aSyn UTR act -92
Cc1csc2nc(CSc3nc4ccccc4o3)c(Br)n12	aSyn UTR act -129
C/C(=C\C(=O)c1ccc(C)cc1)Nc1cccc(O)c1	aSyn UTR act -284
CC(C)CCOCC(=O)Nc1cccc(C(=O)O)c1	aSyn UTR act -73
COc1ccc2nc3ccccc3nc2c1N	aSyn UTR act -67
CN(c1cnn(-c2ccccc2)c(=O)c1Cl)n1cccc1	aSyn UTR act -83
Nc1ccc2nc(SCc3cccc(F)c3)sc2c1	aSyn UTR act -139
Cc1cc(N2CCOCC2)nc2ccc(NC(=O)CCC(=O)N3CCCC(C)C3)cc12 (stereo unspecified)	aSyn UTR act -87
C1CCC(c2nn3c(-c4n[nH]c5c4CCC5)nnc3s2)CC1	none
Cc1ccc2c(c1)cc1c(=O)[nH]ncn12	aSyn UTR act -67
CCC(=O)NCCc1nc2cc(NC(=O)c3ccccc3OC)ccc2n1C	aSyn UTR act -71
CCCNc1nc(C)nc2c1cnn2CCc1ccccc1	aSyn UTR act -104.9
O=C(NCc1ccccc1)c1cc(-c2cccc(O)c2)on1	aSyn UTR act -65.9
CCc1ccc2c(c1)C(c1ccc([N+](=O)[O-])cc1)=NNC(c1ccc(F)cc1)=N2	aSyn UTR act -79.0
Brc1ccc2nc(-c3cccs3)c(NCC3CCCO3)n2c1 (stereo unspecified)	aSyn UTR act -175
O=C1C(Cl)=C(Nc2cccc(O)c2)C(=O)N1Cc1ccccc1	aSyn UTR act -69
COc1ccc(CCNC(=O)C2CC(c3ccc([N+](=O)[O-])cc3)=NO2)cc1 (stereo unspecified)	aSyn UTR act -69
CC(=O)Nc1nc2ccccc2n1CCOc1ccccc1Cl	none
N#CC1(c2ccc(NC(=O)c3ccccc3)cc2)CCCC1	aSyn UTR act -89
Cc1ccccc1NC(=O)N1CCc2ccccc2C1	aSyn UTR act -80
COc1cccc(/C=N/Nc2ncnc3c2ncn3Cc2ccccc2)c1O	none
CN(N=Nc1cccc([N+](=O)[O-])c1)c1ccccc1	aSyn UTR act -108
CCC(=O)N1CCN(c2ccc(NC(=O)c3ccc([N+](=O)[O-])o3)cc2)CC1	none
CCOC(=O)c1cc2c(=O)c3ccccc3oc2nc1C	aSyn UTR act -153
CCN(CC)c1ccc2c(c1)OC(N)=C(C#N)C2c1cccnc1 (stereo unspecified)	none
COc1ccc(Nc2cc(C)c3ccc(O)cc3n2)cc1	aSyn UTR act -138
CC[C@@H](C)[C@H](CNC)NC[C@@H](Cc1cccc2ccccc12)NCCc1cccc(C(F)(F)F)c1	none
COC(=O)c1ccc(NC(=O)C(=O)c2c[nH]c3ccccc23)cc1	aSyn UTR act -93
Cc1ccc(-c2csc(NC(=O)c3ccc(F)cc3)c2C(=O)O)cc1	aSyn UTR act -105.2
O=C(/C=C/c1ccc([N+](=O)[O-])cc1)Nc1cccnc1	aSyn UTR act -150
COc1ccc(/C=C/c2ccncc2)cc1	aSyn UTR act -96
CCOC(=O)C1=C(CSc2nc(-c3ccccc3)ccc2C#N)OC(N)=C(C#N)C1c1ccc(OC)cc1 (stereo unspecified)	aSyn UTR act -184
COc1ccc(-c2nn(-c3ccccc3)cc2/C=N/N2C(=O)CSC2=S)cc1	aSyn UTR act -83.2
CN(C)c1ccc(N/C=C/C(=O)c2ccccc2)cc1	aSyn UTR act -65.0
CC(C)c1ccc2nc(SCC(=O)NCC3CCCO3)c(C#N)cc2c1 (stereo unspecified)	aSyn UTR act -143
C=CCn1cnc2c(nnn2-c2ccc(C)c(C)c2)c1=O	aSyn UTR act -122
CC(=O)/C(N=Nc1ccc2c(c1)OCO2)=C(\C)O	aSyn UTR act -245
Cc1ccc(NC(=O)C2COc3ccccc3O2)nc1 (stereo unspecified)	aSyn UTR act -105.6
